In the library only some 4% were active in any assay of this set; here they are far more common.
FBA Mtb inh – inhibits M. tuberculosis FBA enzyme. purified M. tuberculosis FBA, fluorescence read-out. inhibition, % at 1 µM. AID 588726. 360,000 tested, 2.3% active. P9WQA3; in the data active = inhibition above about 27%
Target sequence (P9WQA3 whole entry, looked up): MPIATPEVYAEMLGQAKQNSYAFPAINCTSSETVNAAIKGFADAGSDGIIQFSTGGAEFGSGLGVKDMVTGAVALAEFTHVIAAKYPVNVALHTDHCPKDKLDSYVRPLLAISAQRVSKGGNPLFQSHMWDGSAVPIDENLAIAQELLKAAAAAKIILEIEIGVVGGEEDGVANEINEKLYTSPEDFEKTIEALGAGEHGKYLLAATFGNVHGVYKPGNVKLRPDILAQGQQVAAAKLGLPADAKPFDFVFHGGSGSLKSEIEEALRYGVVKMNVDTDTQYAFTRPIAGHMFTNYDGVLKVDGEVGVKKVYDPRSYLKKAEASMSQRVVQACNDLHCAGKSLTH
MazEF act – MazEF (E. coli) toxin RNase activation; P0AE70; FAM/BHQ RNA-DNA oligo cleavage fluorescence, 5 h; AID 504720; 350,000 tested, 0.32% active; activation, % at 20 µM; in the data active = activation above about 50%
Target sequence (P0AE70 whole entry, looked up): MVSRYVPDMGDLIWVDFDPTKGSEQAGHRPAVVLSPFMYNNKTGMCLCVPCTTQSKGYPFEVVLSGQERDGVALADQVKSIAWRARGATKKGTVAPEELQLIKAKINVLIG
Mtb bLac sens – beta-lactam sensitization of Mtb H37Rv. M. tuberculosis H37Rv growth with meropenem, percent inhibition. 330,000 tested, 0.27% active. inhibition, % at 25 µM; call rule not given here;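 also: growth measured after seven days incubation then overnight dye step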
GDH-TPI inh – counter-screen for M. tuberculosis FBA inhibitors: GDH-TPI coupled enzymes; GDH-TPI coupled enzyme counterscreen, NADH absorbance; inhibition, % at 4.8 µM; 360,000 tested, 1.2% active
CCHFV vOTU inh – CCHFV vOTU protease inhibition; 370,000 tested, 0.55% active; AID 651958; inhibition, % at 11.5 µM; Pep-AMC fluorescence
Hits are given with their value; . = inactive; ? = inconclusive; / = not tested or not shown; + = active, no number. Rule as the data show it, unless noted: active = inhibition above about 30%; inactive = the rest.

SMILES	FBA Mtb inh	MazEF act	Mtb bLac sens	GDH-TPI inh	CCHFV vOTU inh
CCOC(=O)c1ccc(-c2ccc(/C=N/NC(=O)Cc3nnc(N)s3)o2)cc1	.	.	.	39.9	.
Cc1ccc(-c2cc(-c3nnc(SCC(=O)Nc4ccc(OCc5ccccc5)cc4)n3N)[nH]n2)cc1	/	/	/	/	.
Nc1n[nH]c(N)c1N=Nc1ccccc1F	.	.	.	38	.
COc1ccc(-c2csc(N(Cc3ccco3)C(=O)c3cccs3)n2)cc1	.	64.0	.	.	.
CC(C)c1cccc(-c2ccc3c(c2)S(=O)(=O)c2cccc(C(=O)O)c2C3=O)c1	.	.	.	31	.
CN(C)c1c2ccccc2nc2c(F)c(F)c(F)c(F)c12	117	.	.	.	/
COc1ccc(/C=C/C=C2\NC(=S)NC2=O)cc1	.	.	.	.	.
Cc1c(C#N)c(=O)oc2ccc3ccccc3c12	115	.	.	.	.
CC(Cc1ccccc1)=NNS(=O)(=O)c1ccc([N+](=O)[O-])cc1	.	88	/	.	.
CC(NC(=O)C1CCN(S(=O)(=O)c2cccs2)CC1)c1cccc(Cl)c1 (centres undefined)	.	.	.	.	.
CCCCCCCCN1C(=O)[C@@H](CC(=O)N2CCCC2)C[C@@]2(C(=O)OC)C1=C[C@H](C(C)C)O[C@@H]2C1CC1	/	/	/	/	.
Fc1cccc(-c2ncc(-c3ccccc3)o2)c1	.	.	/	.	.
Cc1ccc(-n2c(O)c(/C=N/NC(=O)c3ccncc3)c(=O)[nH]c2=O)cc1	.	.	.	.	.
CCn1c(-c2ccc[nH]c2=O)nc2ccccc21	134	.	.	.	.
CC1CCCN(CCCNC(=O)c2coc3nc4ccccc4nc23)C1 (centres undefined)	155	.	.	.	.
CCCCOCCCNC(=O)C[C@H]1C[C@@]2(C(=O)OC)C(=C[C@H](C(C)C)O[C@@H]2C2CC2)N(Cc2cccc3ccccc23)C1=O	/	/	/	/	.
COc1ccc2cc3[n+](cc2c1OC)CCc1cc2c(cc1-3)OCO2	.	.	.	34.7	.
CCOC(=O)c1ccc(N2C(=O)CC(N3CCC(O)(c4ccc(Cl)cc4)CC3)C2=O)cc1 (centres undefined)	.	.	.	39	.
CN(CC(=O)Nc1ccc(Br)cc1)Cc1ccccc1	.	.	.	.	.
CCc1cc(=O)oc2c3c(cc(OCC(=O)NC4CC4)c12)OC(C)(C)CC3	+	.	.	.	.
CN(C)/C(CN1CCN(C=O)CC1)=C1\N=C(c2ccccc2)OC1=O	.	.	.	36	.
O=[N+]([O-])c1ccc(N2CCSCC2)cc1	.	.	.	71	.
CCOC(=O)c1cccc(NC(=O)CN(C)S(=O)(=O)c2cc(OC)ccc2OC)c1	/	/	/	/	.
CCCCOCCCNC(=O)C[C@@H]1C(=O)N(Cc2ccc(OC)cc2)/C2=C/CCCCC[C@@]21C(=O)OCC	/	/	/	/	.
Cc1ccnc2nc(C(=O)Nc3nc4ccccc4s3)nn12	.	.	.	41	.
SMILES	FBA Mtb inh	MazEF act	Mtb bLac sens	GDH-TPI inh	CCHFV vOTU inh
COc1ccc2nc(C)cc(SCC(=O)N/N=C/c3ccc(O)c(O)c3)c2c1	.	.	.	.	.
CC1CN(c2oc(-c3ccccc3Cl)nc2C#N)CC(C)O1 (centres undefined)	.	.	.	.	.
N#Cc1ccc(S(=O)(=O)N2CCCc3nc(-c4ccccc4)ccc32)cc1	/	/	/	/	.
CC(=O)C1(C(=O)NC2CCCC2)CC(c2ccccc2C(F)(F)F)=NO1 (centres undefined)	/	/	/	/	.
COc1c(/C=N/Nc2ccc(C(=O)O)cc2)c(CCN(C)C(C)=O)cc2c1OCO2	.	.	.	36.7	.
CCCCNS(=O)(=O)CC1NCCc2ccccc21 (centres undefined)	/	/	/	/	.
Cc1cccc(NC(=O)[C@H]2CC(=O)O[C@@H]2c2ccccc2)c1C	/	/	/	/	.
COCCCNC(=O)/C(C#N)=c1\s/c(=C\c2ccccc2OC(F)F)c(=O)n1CCCOC	.	98	.	.	.
Cc1ccc(NC(=O)CCOc2ccccc2C)cc1F	.	.	.	.	.
CC(C)n1c(=O)c2ccccc2n1Cc1cn(-c2ccccc2)nn1	120	/	/	/	.
OC1(CNCc2cn[nH]c2-c2cc3ccccc3o2)CCCCC1	.	.	.	.	.
NS(=O)(=O)c1ccc(NC(=O)COC(=O)CCc2ccc(S(=O)(=O)N3CCOCC3)cc2)cc1	.	.	.	.	.
COC(=O)Cc1cc(=O)[nH]c(Nc2nc3ccccc3o2)n1	.	.	.	37	.
CC(=O)Nc1cc(-c2ccc(C(=O)N3CCOCC3)cc2)cn2c(-c3ccc(F)c(Cl)c3)cnc12	.	/	/	.	.
O=C(N/N=C/c1c(O)n(CCC2=CCCCC2)c(=O)[nH]c1=O)c1ccccc1	.	.	.	34	.
Fc1ccc(/C=N/Nc2ncnc3nc[nH]c23)cc1F	.	.	.	42.2	.
CCCC(=O)Nc1ccc(N2CCN(S(C)(=O)=O)CC2)cc1	.	.	.	.	.
CCCCNC(=O)/C(C#N)=c1\s/c(=C\c2ccccc2OC(F)F)c(=O)n1CCCOC	.	85	.	.	.
CCOc1ccc(/C=C2/SC(=S)N(C(C(=O)O)c3ccccc3)C2=O)cc1OCC (centres undefined)	.	.	/	.	.
CCCCOCCCn1c(-c2ccco2)nc2nc3ccccc3nc21	+	.	.	.	.
CC[C@@H](CCCc1ccccc1OC)CCS(=O)(=O)C(C)(C)C	/	/	/	/	.
Cc1c2ccccc2nc2c(F)c(N(C)C)c(F)c(F)c12	.	.	.	.	.
O=c1c2ccccc2nc2n1CCC2O (centres undefined)	.	.	.	.	.
COc1cc2c3nnc(-c4ccc(F)cc4)c-3cn(Cc3ccccc3)c2cc1OC	.	+	.	.	.
C=CC(C)(C)c1[nH]cnc1/C=C1\NC(=O)C(C(C)C)NC1=O (centres undefined)	.	.	.	32.4	.
SMILES	FBA Mtb inh	MazEF act	Mtb bLac sens	GDH-TPI inh	CCHFV vOTU inh
O=C(N[C@@H]1CC[C@H]2SC[C@H](C(=O)O)N2C1=O)OCC1c2ccccc2-c2ccccc21	/	/	/	/	.
CCc1cc(=O)oc2c(C)c(OC(C)C(=O)NCCCN3CCOCC3)ccc12 (centres undefined)	.	.	.	.	.
COC(=O)c1ccc(-c2sc3nc(N4CCOCC4)c4c(c3c2N)CCCC4)o1	/	.	.	/	.
O=C1c2c(O)cc(O)cc2O[C@@]12c1c(cc(O)c3c1O[C@H](c1ccc(O)cc1)[C@@H](O)C3)O[C@@H]2c1ccc(O)cc1	.	.	.	36	.
CCOC(=O)Cc1cc(=O)n2[nH]cc(-c3ccc(Cl)cc3)c2n1	.	.	.	.	.
O=C(NCc1ccco1)c1cnc2sccn2c1=O	.	.	.	33	.
COc1ccc(C(=O)N/N=C/c2ccc(OC)c(CSc3ccccn3)c2)cc1	.	.	.	.	.
O=C([C@@H]1C[C@H]1c1ccccc1)N1CC[C@H]2[C@H](CCCN2Cc2ccc(F)cc2)C1	/	/	/	/	.
CC1(C)CC(=O)N(CC(=O)N2CCN(c3cccc(C(F)(F)F)c3)CC2)c2ccccc2S1(=O)=O	/	/	/	/	.
CCCCN(C)C(=O)c1oc(=O)c2ccccc2c1-c1ccc(C)cc1	/	/	/	/	.
NC(=S)c1cc2ccc(O)cc2oc1=O	+	.	/	.	.

Source: PubChem
